The panel holds about 83,000 compounds, 20% with a hit somewhere; the sample as a whole holds those more often.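 For each line, cells grew in 96-well plates with the test compound present at a single concentration for 48 hours.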 A number with no mark means an inactive call. Activity calls are given as the source filed them. Rule for the calls: active = growth percent below 10; inactive = the rest.
Tests used:
Test in all cases: NCI-60 one-dose screen, 48 h (100 = growth as untreated, 0 = no growth, -100 = all killed)
Conditions in all cases: 10 µM unless noted
NCI-H23 lung = tested on: NCI-H23 lung
NCI-H226 lung = tested on: NCI-H226 lung
NCI-H322M lung = tested on: NCI-H322M lung
HOP-62 NSCLC = tested on: HOP-62 NSCLC
NCI-H460 lung = tested on: NCI-H460 lung
HOP-92 NSCLC = tested on: HOP-92 NSCLC
NCI-H522 lung = tested on: NCI-H522 lung
A549/ATCC NSCLC = tested on: A549/ATCC NSCLC
786-0 renal = tested on: 786-0 renal

| SMILES | growth (NCI-H23 lung) | growth (NCI-H226 lung) | growth (NCI-H322M lung) | growth (HOP-62 NSCLC) | growth (NCI-H460 lung) | growth (HOP-92 NSCLC) | growth (NCI-H522 lung) | growth (A549/ATCC NSCLC) | growth (786-0 renal) |
| --- | --- | --- | --- | --- | --- | --- | --- | --- | --- |
| COc1ccc(-c2cncnc2N)cc1OC | 108% | 107% | 114% | -100% (active) | 98.6% | 85.2% | 105% | 97.5% | 107% |
| O=[N+]([O-])c1ccccc1C(O)Cc1ccc2ccccc2n1 (stereo unspecified) | 95.7% | 83.5% | 85.9% | 88% | 97.4% | 77.5% | 101% | 97.4% | 104% |
| N#C/C=C(\c1ccc([N+](=O)[O-])cc1)n1nnc2cc(Cl)c(Cl)cc21 | 40.8% | 39.7% | 46.1% | 31.2% | -8.66% (active) | 45.2% | 2.18% (active) | 53.2% | -26.7% (active) |
| O=C(CC1Sc2ccccc2NC1=O)NNc1ccc(F)cc1 (stereo unspecified) | 95.3% | 84.4% | 86.8% | 57.1% | 93.1% | 71.4% | 71.1% | 92.5% | 78.1% |
| C=C(Cl)COC(=O)C(C)(C)O | 99.4% | 113% | 90% | 105% | 104% | 103% | 93.8% | 94% | 101% |
| CN1C[C@@H](c2ccc(Cl)cc2)[C@]2(NC(=S)N(c3ccc(F)c(Cl)c3)C2=O)[C@@]12C(=O)NC1C=CC(Cl)=C[C@H]12 (stereo partly specified) | 51.9% | 59.8% | 74.6% | 79.8% | 32.8% | -7.71% (active) | 43.2% | 53% | -68% (active) |
| NS(=O)(=O)Oc1ccc(-c2sc3cc(O)ccc3c2C(=O)c2ccc(OCCN3CCCCC3)cc2)cc1 | 88% | 79% | 90.6% | 67% | 20.3% | 60.4% | 65.8% | 33.4% | 71.6% |
| O=c1ccn(C2OC(F)(CO)C(O)C2F)c(=O)[nH]1 (stereo unspecified) | 100% | 102% | 113% | 82.7% | 107% | 98.1% | 75% | 104% | 96% |
| CC(C)(C)OC(=O)N1Cc2cc3ccccc3nc2C1CO (stereo unspecified) | 85.9% | 92.1% | 104% | 102% | 107% | 96.7% | 110% | 95.6% | 95.8% |
| NC(N)=N/N=C/CO | 103% | 99% | 99.7% | 105% | 104% | 108% | 106% | 97.9% | 99.9% |
| CC1(C)N=C(N)N=C(N)N1c1ccc(Cl)c(Cl)c1 | 19.2% | 52.1% | 52.7% | 16.4% | 17% | 72.3% | 45.3% | 30.1% | 9.73% (active) |
| O=C1C2=C(CCN(Cc3ccccc3)C2)N2CCN=C2N1Cc1ccc(C(F)(F)F)cc1 | 31% | 25.9% | 37.8% | 31% | 14.7% | 18.8% | 19.9% | 27.6% | 48.8% |
| Cc1nc2ccc(C(=O)NCc3cc(C(=O)O)c(C)o3)cc2nc1C | 101% | 100% | 96.9% | 77% | 100% | 90.8% | 92.2% | 91.4% | 94.4% |
| COc1ccccc1NC(=O)Nc1ccc(-c2nc3ccccc3o2)cc1 | 99.4% | 99% | 88.7% | 95.8% | 101% | 111% | 112% | 82.2% | 89.2% |
| Clc1ccc2[nH]c3c(NCCCN4CCOCC4)ncnc3c2c1 | 76.8% | 86.1% | 68.9% | 83.5% | 69.3% | 67.8% | 90.3% | 80.1% | 80.3% |
| CCN(CC)CCCNC(=O)c1ccc(N)cc1O | 95.5% | 87.9% | 90.4% | 95.6% | 108% | 89.6% | 96.6% | 103% | 105% |
| O=C1NCC(=O)N(Cc2ccco2)[C@H]1Cc1ccccc1 | 100% | 89% | 112% | 81.6% | 103% | 88.7% | 88.2% | 102% | 95.1% |
| CC(C)OCCCNCC(=O)Nc1ccc(S(=O)(=O)c2ccc(NC(=O)CNCCCOC(C)C)cc2)cc1 | 101% | 104% | 118% | 85.9% | 94.9% | 50.2% | 93.3% | 106% | 93.5% |
| COC(=O)CNC(=O)C(=O)c1c(O)c(O)c(C(C)C)c2cc(C)c(-c3c(C)cc4c(C(C)C)c(O)c(O)c(C(=O)C(=O)NCC(=O)OC)c4c3O)c(O)c12 | 17.8% | 54.6% | 22.1% | 18.5% | 5.29% (active) | -7.96% (active) | -0.907% (active) | 11% | 33.9% |
| CCC(C)NCc1ccccc1 (stereo unspecified) | 97.1% | 92.2% | 98.1% | 97.6% | 102% | 93.8% | 66.7% | 95.4% | 98.6% |
| O=C1CSC(c2ccc(O)cc2)N1c1nnc(Cn2cnnc2)o1 (stereo unspecified) | 100% | 98.6% | 95.8% | 99.8% | 115% | 71.9% | 99.1% | 90.3% | 94.1% |
| CC(C)(O)c1cccc(F)c1 | 104% | 105% | 100% | 138% | 112% | 86.1% | 99.6% | 104% | 104% |
| N#Cc1cnn2c(-c3ccc(Cl)cc3)nc(NC3CC3)nc12 | 90.9% | 97.4% | 87.5% | 98.3% | 100% | 97.5% | 90.6% | 84.4% | 89.8% |
| CC(C)(C)N1CC(OC(N)=O)C1 | 91.2% | 98.2% | 98.6% | 100% | 113% | 96.2% | 114% | 71.8% | 96.4% |
| COc1cc2oc3cc(C)oc(=O)c3c2cc1OC | 94.1% | 96.8% | 103% | 93.2% | 105% | 92.9% | 82.1% | 87.7% | 83.4% |
| Cc1[nH]c(-c2nc3ccccc3[nH]2)c(C)c1C(=O)N1CCc2sccc2C1 | 91.2% | 88.3% | 98.6% | 98.2% | 94.4% | 81.6% | 77.1% | 93% | 99.7% |
| CCCCCCCCn1cc(C2=C(c3coc4ccc(OC)cc34)C(=O)NC2=O)c2ccccc21 | 54.4% | -38.6% (active) | 99% | 116% | 101% | 94.2% | 96.7% | 101% | 104% |
| CC(/C=N/NC(=O)c1cc(-c2ccco2)[nH]n1)=C\c1ccccc1 | 93% | 88.5% | 93.3% | 95.4% | 127% | 57.6% | 110% | 105% | -91.2% (active) |
| COc1ccc(-c2nc3ncccn3c2/C=C/C(=O)c2cc(OC)c(OC)c(OC)c2)cc1 | -19.6% (active) | -24.4% (active) | 16.1% | -12.4% (active) | -79.4% (active) | -0.213% (active) | -44.6% (active) | 10.2% | -26% (active) |

Reference: PubChem BioAssay (NCI)
